Source: PubChem BioAssay (EPA / NIEHS)
Results filed as inconclusive are left out. Activity calls are given as the source filed them. How the source made its calls, unless noted: active means hit-call score of the fitted dose curve at least 0.9, where 1 is the maximum; inconclusive means response in the unintended direction; inactive means score below 0.9.

What was measured:
[1] = target: Retinoic acid receptor RXR-alpha (Homo sapiens) (UniProt P19793); assay: OT_NURR1_NURR1RXRa_1440: Odyssey Thera (OT) 24-hour HEK293T Protein Complementation Assay for Nurr1/retinoid X receptor (RXR) (AID 2283386)
Sequence of Retinoic acid receptor RXR-alpha (Homo sapiens) (P19793 whole entry, looked up, the tested form may be a part): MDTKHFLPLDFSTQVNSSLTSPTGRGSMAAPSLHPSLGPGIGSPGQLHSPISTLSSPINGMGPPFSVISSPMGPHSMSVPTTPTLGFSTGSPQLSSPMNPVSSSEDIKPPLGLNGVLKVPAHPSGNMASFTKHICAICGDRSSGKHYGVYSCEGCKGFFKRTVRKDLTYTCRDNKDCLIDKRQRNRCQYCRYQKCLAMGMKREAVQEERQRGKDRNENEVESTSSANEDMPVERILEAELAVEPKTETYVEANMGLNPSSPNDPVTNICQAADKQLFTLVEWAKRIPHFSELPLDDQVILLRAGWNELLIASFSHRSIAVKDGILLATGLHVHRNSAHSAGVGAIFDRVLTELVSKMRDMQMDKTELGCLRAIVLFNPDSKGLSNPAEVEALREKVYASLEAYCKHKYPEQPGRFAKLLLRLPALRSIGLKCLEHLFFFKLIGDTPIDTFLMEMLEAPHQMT
In short: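 Fluorescence PCA read-out; HEK293T; 24 h post-dose; bait/prey fused to reporter fragments; gain-of-signal fit vs DMSO negative control.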

[2] = target: Peroxisome proliferator-activated receptor gamma (Homo sapiens) (UniProt P37231); assay: OT_PPARg_PPARgSRC1_0480: Odyssey Thera (OT) 8-hour Protein-Complementation Assay for Peroxisome Proliferator-activated Receptor Gamma / SRC-1 Co-activator (AID 2283387);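 further: nuclear to cytoplasmic split Venus YFP fluorescence ratio reporting PPARg SRC-1 interaction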
Sequence of Peroxisome proliferator-activated receptor gamma (Homo sapiens) (P37231 whole entry, looked up, the tested form may be a part): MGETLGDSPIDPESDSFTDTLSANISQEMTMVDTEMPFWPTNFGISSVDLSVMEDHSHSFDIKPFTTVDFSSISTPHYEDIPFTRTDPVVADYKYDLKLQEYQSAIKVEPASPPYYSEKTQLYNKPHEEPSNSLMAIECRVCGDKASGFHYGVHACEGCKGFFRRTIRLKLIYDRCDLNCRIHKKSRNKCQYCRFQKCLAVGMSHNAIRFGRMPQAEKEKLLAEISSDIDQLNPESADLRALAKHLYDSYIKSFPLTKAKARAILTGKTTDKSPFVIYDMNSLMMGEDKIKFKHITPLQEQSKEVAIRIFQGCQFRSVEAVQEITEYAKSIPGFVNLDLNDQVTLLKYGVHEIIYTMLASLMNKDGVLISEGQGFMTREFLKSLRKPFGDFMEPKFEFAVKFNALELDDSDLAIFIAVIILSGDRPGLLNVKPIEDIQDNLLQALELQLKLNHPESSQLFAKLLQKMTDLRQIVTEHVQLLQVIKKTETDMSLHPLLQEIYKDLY
In short: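 Read-out: 488 nm N/C fluorescence ratio from complemented Venus YFP fragments, ≥350 cells per image, gain-of-signal fitted against DMSO baseline. Fusions of PPARg/SRC-1 with IFP1/IFP2 expressed transiently in HEK293T; compounds applied 8 h.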

[3] = target: Peroxisome proliferator-activated receptor gamma (Homo sapiens) (UniProt P37231); assay: OT_PPARg_PPARgSRC1_1440: Odyssey Thera (OT) 24-hour Protein-Complementation Assay for Peroxisome Proliferator-activated Receptor Gamma/ SRC-1 Co-activator (AID 2283388);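 further: nuclear to cytoplasmic ratio of reconstituted Venus YFP fluorescence in fixed imaged cells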
In short: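 Protein-fragment complementation between PPARg and coactivator SRC-1 was measured by fluorescence imaging in transiently transfected HEK293T cells after 24 h treatment. Signal was quantified as N/C ratio in the 488 nm channel, with DMSO as negative control.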

[4] = CEETOX_H295R_OHPREG: CeeTox H295R High-throughput Steroidogenesis Assay for OH-Pregnenolone (OHPREG) (AID 2283434; active means hit-call score of the fitted dose curve at least 0.9, where 1 is the maximum; inactive means score below 0.9); conditions: actives raise or lower the signal
In short: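 Readout: HPLC-MS/MS of 17alpha-hydroxypregnenolone in medium after 48 h chemical exposure of H295R cells pretreated with forskolin. Values fitted bidirectionally relative to DMSO; chemicals reducing viability to 20–70% were retested after 10-fold dilution.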

[5] = CEETOX_H295R_OHPROG: CeeTox H295R High-throughput Steroidogenesis Assay for OH-Progesterone (OHPROG) (AID 2283435; active means hit-call score of the fitted dose curve at least 0.9, where 1 is the maximum; inactive means score below 0.9); conditions: actives raise or lower the signal
In short: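 HPLC-MS/MS quantification of 17alpha-hydroxyprogesterone secreted by H295R cells after 48 h chemical exposure, following 48 h 10 uM forskolin prestimulation. Gain or loss of signal fitted relative to DMSO. Viability checked by MTT in the same wells.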

[6] = CEETOX_H295R_CORTISOL: CeeTox H295R High-throughput Steroidogenesis Assay for Cortisol (AID 2283438; active means hit-call score of the fitted dose curve at least 0.9, where 1 is the maximum; inactive means score below 0.9;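 further: cortisol secreted into medium quantified by LC-MS/MS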); conditions: actives raise or lower the signal
In short: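 Read-out: cortisol in culture medium by reverse-phase C18 HPLC with ESI-positive tandem MS, after MTBE liquid-liquid extraction. Cells: human adrenal H295R, forskolin-primed (10 uM, 48 h) before 48 h chemical exposure in 0.1% DMSO.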

Measured: outcome

O=P1(N(CCCl)CCCl)NCCCO1 (stereo not drawn)
inactive: [1] | [2] | [3]

Cc1cccc(N)c1
inactive: [2] | [3] | [4] | [5]

c1ccc(OP(Oc2ccccc2)Oc2ccccc2)cc1
inactive: all assays above

CC1(C)CN=C(NN=C(/C=C/c2ccc(C(F)(F)F)cc2)/C=C/c2ccc(C(F)(F)F)cc2)NC1
inactive: [2] | [3]

CCCCOCCOP(=O)(OCCOCCCC)OCCOCCCC
inactive: all assays above

O=C(O)CF
inactive: [2] | [3]
